# Results from PubChem BioAssay (NCATS).
# Results filed as inconclusive are left out. Activity calls are given as the source filed them. The call rests on the fitted dose curve; in most records, active means well fitted cell-killing curve with a large enough effect; inconclusive means small, poorly fitted or top-dose-only effect, or effect the other way; inactive means no such curve, though single readings can be large or run the other way.
# What was measured:
# [1] = Quantitative High-Throughput drug screen in 47 multiple myeloma cell lines against the NCATS MIPE library collection: XG1_PLB cell viability assay (AID 1919866); further: nearly all actives have a fitted effect of over 35% in size
# In short: (§1)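 Myeloma cells (500/well) treated with MIPE 4.0 compounds for 48 h at 37 °C, 5% CO2. Viability read as ATP via CellTiter-Glo luminescence after 5 min at RT; DMSO-only wells = 100%, media-only = 0% viability.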
# [2] = Quantitative High-Throughput drug screen in 47 multiple myeloma cell lines against the NCATS MIPE library collection: VP6_DJ cell viability assay (AID 1919867); further: nearly all actives have a fitted effect of over 40% in size
# In short: as §1
# [3] = Quantitative High-Throughput drug screen in 47 multiple myeloma cell lines against the NCATS MIPE library collection: UTMC2_PLB cell viability assay (AID 1919868); further: nearly all actives have a fitted effect of over 55% in size
# In short: as §1
# [4] = Quantitative High-Throughput drug screen in 47 multiple myeloma cell lines against the NCATS MIPE library collection: PCM6_Riken cell viability assay (AID 1919870); further: nearly all actives have a fitted effect of over 30% in size
# In short: as §1
# [5] = Quantitative High-Throughput drug screen in 47 multiple myeloma cell lines against the NCATS MIPE library collection: RPMI8226_ATCC cell viability assay (AID 1919871); further: nearly all actives have a fitted effect of over 30% in size
# In short: as §1
# [6] = Quantitative High-Throughput drug screen in 47 multiple myeloma cell lines against the NCATS MIPE library collection: KMS11_JCRBsus cell viability assay (AID 1919873); further: nearly all actives have a fitted effect of over 50% in size
# In short: as §1
# [7] = Quantitative High-Throughput drug screen in 47 multiple myeloma cell lines against the NCATS MIPE library collection: KMS28BM_JCRB cell viability assay (AID 1919874); further: nearly all actives have a fitted effect of over 35% in size
# In short: as §1
# [8] = Quantitative High-Throughput drug screen in 47 multiple myeloma cell lines against the NCATS MIPE library collection: PE2_PLB cell viability assay (AID 1919869); further: nearly all actives have a fitted effect of over 35% in size
# In short: as §1
# [9] = Quantitative High-Throughput drug screen in 47 multiple myeloma cell lines against the NCATS MIPE library collection: OPM2_DSMZ cell viability assay (AID 1919872); further: nearly all actives have a fitted effect of over 30% in size
# In short: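 Viability readout: CellTiter-Glo luminescence following 5 min room-temperature incubation with reagent. Prior exposure: 48 h, 37C, humidified 5% CO2, 500 cells per well.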
# Potency means the concentration at half of the fitted maximal effect.
Compound,Potency [1],Potency [2],Potency [3],Potency [4],Potency [5],Potency [6],Potency [7],Potency [8],Potency [9]
NC1(c2ccc(-c3nc4ccn5c(=O)[nH]nc5c4cc3-c3ccccc3)cc2)CCC1,20.9 µM (active),1.87 µM (active),1.18 µM (active),1.66 µM (active),1.05 µM (active),5.26 µM (active),9.35 µM (active),,
CC(=O)Oc1ccccc1C(=O)Nc1ncc([N+](=O)[O-])s1,30.3 µM (active),17.1 µM (active),13.6 µM (active),,,17.1 µM (active),,13.6 µM (active),
O[C@@H](CNC[C@H](O)[C@H]1CCc2cc(F)ccc2O1)[C@@H]1CCc2cc(F)ccc2O1,20.9 µM (active),14.8 µM (active),20.9 µM (active),,,7.43 µM (active),18.7 µM (active),26.4 µM (active),18.7 µM (active)
CCCc1nc(C)c2c(=O)[nH]c(-c3cc(S(=O)(=O)N4CCN(CC)CC4)ccc3OCC)nn12,5.9 µM (active),5.9 µM (active),10.5 µM (active),5.26 µM (active),9.35 µM (active),2.96 µM (active),3.72 µM (active),5.9 µM (active),5.9 µM (active)
CS(=O)(=O)c1ccc([C@@H](O)[C@@H](CO)NC(=O)C(Cl)Cl)cc1,18.7 µM (active),16.6 µM (active),13.2 µM (active),16.6 µM (active),2.35 µM (active),11.8 µM (active),,,inactive
COc1ncnc(NS(=O)(=O)c2ccc(N)cc2)c1OC,inactive,inactive,inactive,inactive,inactive,inactive,inactive,inactive,
O=P(O)(O)C(O)(Cc1cccnc1)P(=O)(O)O,inactive,inactive,inactive,inactive,,inactive,inactive,inactive,inactive
Cc1ccc(S(=O)(=O)N[C@@H](Cc2ccccc2)C(=O)CCl)cc1,7.43 µM (active),9.35 µM (active),13.2 µM (active),,,9.35 µM (active),11.8 µM (active),10.5 µM (active),18.7 µM (active)
COc1cc(NCc2ccc3nc(N)nc(N)c3c2C)cc(OC)c1OC,3.72 µM (active),2.64 µM (active),0.743 µM (active),,16.6 µM (active),2.64 µM (active),20.9 µM (active),1.66 µM (active),18.7 µM (active)
Nc1nc(F)nc2c1ncn2[C@@H]1O[C@H](CO)[C@@H](O)[C@@H]1O,0.418 µM (active),0.132 µM (active),0.235 µM (active),0.264 µM (active),,0.296 µM (active),0.526 µM (active),0.209 µM (active),0.833 µM (active)
CNCC[C@H](Oc1cccc2ccccc12)c1cccs1,0.833 µM (active),3.72 µM (active),2.64 µM (active),3.72 µM (active),,26.4 µM (active),26.4 µM (active),4.18 µM (active),
C1CCC(C(CC2CCCCN2)C2CCCCC2)CC1 (stereo not drawn),13.2 µM (active),8.33 µM (active),13.2 µM (active),10.5 µM (active),11.8 µM (active),8.33 µM (active),9.35 µM (active),18.7 µM (active),23.5 µM (active)
CC(C)(C)NC(=O)[C@H]1CC[C@H]2[C@@H]3CC[C@H]4NC(=O)C=C[C@]4(C)[C@H]3CC[C@]12C,0.235 µM (active),0.662 µM (active),1.66 µM (active),0.59 µM (active),,inactive,inactive,1.32 µM (active),inactive
CC(C)C[C@H](NC(=O)[C@H](CCc1ccccc1)NC(=O)CN1CCOCC1)C(=O)N[C@@H](Cc1ccccc1)C(=O)N[C@@H](CC(C)C)C(=O)[C@@]1(C)CO1,0.001 µM (active),0.001 µM (active),0.001 µM (active),0.001 µM (active),0.0166 µM (active),0.0053 µM (active),0.0053 µM (active),0.001 µM (active),0.0166 µM (active)
CNC(=O)c1cc(Oc2ccc(NC(=O)Nc3ccc(Cl)c(C(F)(F)F)c3)cc2)ccn1,5.9 µM (active),8.33 µM (active),9.35 µM (active),7.43 µM (active),20.9 µM (active),20.9 µM (active),20.9 µM (active),7.43 µM (active),
CN(C)c1ccc(C(=C2C=CC(=[N+](C)C)C=C2)c2ccc(N(C)C)cc2)cc1,0.0235 µM (active),0.0296 µM (active),0.001 µM (active),0.0372 µM (active),0.0935 µM (active),0.0264 µM (active),0.0743 µM (active),0.0166 µM (active),0.166 µM (active)
O=c1cc(O)c(Cl)c[nH]1,3.72 µM (active),0.132 µM (active),,2.96 µM (active),inactive,,,inactive,
O=NN(CCCl)C(=O)NC1CCCCC1,inactive,inactive,inactive,,,inactive,inactive,inactive,
NNC(=O)c1ccncc1,inactive,inactive,,inactive,inactive,inactive,inactive,inactive,inactive
CCn1cc(C(=O)O)c(=O)c2cc(F)c(N3CCNCC3)cc21,inactive,inactive,inactive,inactive,inactive,inactive,inactive,inactive,inactive
COc1cc2c(Nc3ccc(Br)cc3F)ncnc2cc1OCC1CCN(C)CC1,7.43 µM (active),,,,,,,,
COc1ccc2cc3[n+](cc2c1OC)CCc1cc2c(cc1-3)OCO2,16.6 µM (active),7.43 µM (active),3.32 µM (active),11.8 µM (active),,3.32 µM (active),,14.8 µM (active),

Compound,Potency [1],Potency [2],Potency [3],Potency [4],Potency [5],Potency [6],Potency [7],Potency [8],Potency [9]
COC(=O)Nc1nc2ccc(C(=O)c3ccccc3)cc2[nH]1,0.332 µM (active),2.35 µM (active),2.35 µM (active),,,0.332 µM (active),,2.96 µM (active),1.48 µM (active)
C[C@@H]1C[C@H]2[C@@H]3CCC4=CC(=O)C=C[C@]4(C)[C@@]3(Cl)[C@@H](O)C[C@]2(C)[C@@]1(OC(=O)c1ccco1)C(=O)CCl,3.72 µM (active),2.96 µM (active),10.5 µM (active),2.96 µM (active),,,29.6 µM (active),5.9 µM (active),23.5 µM (active)
CCOC(=O)[C@H](CCc1ccccc1)N[C@H]1CS[C@H](c2cccs2)CN(CC(=O)O)C1=O,0.935 µM (active),0.296 µM (active),11.8 µM (active),1.05 µM (active),16.6 µM (active),1.66 µM (active),0.59 µM (active),,
CCCOc1ccc(C(=O)OCCN(CC)CC)cc1N,inactive,9.35 µM (active),inactive,,inactive,14.8 µM (active),,inactive,inactive
OC(Cn1cncn1)(Cn1cncn1)c1ccc(F)cc1F,inactive,inactive,inactive,inactive,,inactive,inactive,inactive,
NC(=O)c1cccnc1,inactive,inactive,inactive,,,inactive,inactive,inactive,
Oc1c(Cl)cc(Cl)c2cccnc12,11.8 µM (active),5.9 µM (active),11.8 µM (active),9.35 µM (active),,18.7 µM (active),16.6 µM (active),9.35 µM (active),26.4 µM (active)
CCn1cc(C(=O)O)c(=O)c2cc(F)c(N3CCN(C)CC3)cc21,inactive,inactive,inactive,,,inactive,,inactive,inactive
CCOCC(O)COc1ccc(NC(=O)CC[S+](C)C)cc1 (stereo not drawn),inactive,inactive,inactive,,inactive,,inactive,inactive,
Nc1nc(=S)c2[nH]cnc2[nH]1,0.662 µM (active),1.66 µM (active),5.9 µM (active),,4.69 µM (active),4.18 µM (active),5.26 µM (active),1.66 µM (active),3.72 µM (active)
CN1CCCC(n2nc(Cc3ccc(Cl)cc3)c3ccccc3c2=O)CC1 (stereo not drawn),1.48 µM (active),1.48 µM (active),1.87 µM (active),3.32 µM (active),,1.32 µM (active),0.372 µM (active),7.43 µM (active),
Cc1nnc(C(=O)NC(C)(C)c2nc(C(=O)NCc3ccc(F)cc3)c(O)c(=O)n2C)o1,inactive,inactive,inactive,inactive,inactive,inactive,,inactive,inactive
COc1ccc(C(=O)CC(=O)c2ccc(C(C)(C)C)cc2)cc1,1.66 µM (active),2.64 µM (active),3.72 µM (active),0.935 µM (active),,inactive,7.43 µM (active),5.26 µM (active),
CCOC(=O)[C@H](CCc1ccccc1)N[C@H]1CCc2ccccc2N(CC(=O)O)C1=O,18.7 µM (active),18.7 µM (active),29.6 µM (active),,18.7 µM (active),8.33 µM (active),18.7 µM (active),20.9 µM (active),
CCOC(=O)c1ccc(OC(=O)CCCCCN=C(N)N)cc1,inactive,inactive,,inactive,,inactive,inactive,inactive,inactive
Cc1onc(-c2ccccc2Cl)c1C(=O)N[C@@H]1C(=O)N2[C@@H]1SC(C)(C)[C@@H]2C(=O)O,inactive,inactive,,inactive,inactive,inactive,inactive,inactive,inactive
COc1ccccc1OCC(O)COC(N)=O (stereo not drawn),inactive,,inactive,inactive,inactive,,,inactive,inactive
Nc1ccc(S(=O)(=O)Nc2ccccn2)cc1,inactive,inactive,,,,inactive,inactive,inactive,inactive
COc1cc2nc(N3CCCN(C)CC3)nc(NC3CCN(Cc4ccccc4)CC3)c2cc1OC,2.96 µM (active),4.69 µM (active),,,,4.69 µM (active),10.5 µM (active),2.35 µM (active),7.43 µM (active)
COc1nc(N)nc2c1ncn2[C@@H]1O[C@H](CO)[C@@H](O)[C@@H]1O,inactive,inactive,,inactive,,inactive,inactive,inactive,0.469 µM (active)
CCC(=O)O[C@]1(C(=O)CCl)[C@@H](C)C[C@H]2[C@@H]3CCC4=CC(=O)C=C[C@]4(C)[C@@]3(F)[C@@H](O)C[C@@]21C,inactive,0.0332 µM (active),,inactive,0.0059 µM (active),,inactive,inactive,inactive
